The panel holds about 83,000 compounds, 20% with a hit somewhere; the sample as a whole holds those more often.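 Interpretation: 100, growth as untreated; towards 0, rising growth inhibition; 0, no net growth; 0 to -100, cell death. Compounds scoring below 10 were considered active.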 A number with no mark means an inactive call. Calls of active or inactive are those of the source.
Tests used:
Assay in all cases: NCI-60 one-dose screen, 48 h (100 = growth as untreated, 0 = no growth, -100 = all killed)
Conditions in all cases: 10 µM unless noted
[1] = system: HCT-15 colon
[2] = system: HT29 colon
[3] = system: SNB-75 CNS
[4] = system: U251 CNS
[5] = system: PC-3 prostate
[6] = system: SK-MEL-5 melanoma
[7] = system: UACC-62 melanoma
[8] = system: LOX IMVI melanoma
[9] = system: SK-MEL-28 melanoma
[10] = system: SK-MEL-2 melanoma
[11] = system: EKVX NSCLC
[12] = system: UO-31 renal
[13] = system: TK-10 renal
[14] = system: CCRF-CEM leukemia
[15] = system: MOLT-4 leukemia
[16] = system: SNB-19 CNS
[17] = system: ACHN renal
[18] = system: CAKI-1 renal
[19] = system: SN12C renal
[20] = system: A498 renal

SMILES	growth [1] [%]	growth [2]	growth [3] [%]	growth [4]	growth [5]	growth [6]	growth [7]	growth [8]	growth [9]	growth [10]	growth [11] [%]	growth [12]	growth [13]	growth [14]	growth [15]	growth [16] [%]	growth [17] [%]	growth [18]	growth [19] [%]	growth [20]
C=C1C(=O)O[C@H]2[C@H]1CC/C(C(=O)NCCCCCCCCNC(=O)/C1=C/CC[C@@]3(C)O[C@H]3[C@H]3OC(=O)C(=C)[C@@H]3CC1)=C\CC[C@@]1(C)O[C@@H]21	107	82.5%	85.9	95.6%	74.5%	98.3%	56.3%	84%	42.3%	80.1%	97.2	80.8%	64.4%	4.79% (active)	15.2%	–	–	–	–	–
O=c1[nH]c(=O)n(C2CC(O)C(CO)O2)cc1CO (stereo not drawn)	98.7	105%	84.3	2.98% (active)	–	108%	79.2%	96.1%	101%	–	98.8	102%	90.5%	79.8%	87.7%	30.2	101	86.3%	–	–
COc1cc(-c2ccc(N=Nc3c(O)c(C(=O)Nc4ccccc4OC)cc4ccccc34)c(OC)c2)ccc1N=Nc1c(O)c(C(=O)Nc2ccccc2OC)cc2ccccc12	–	108%	74.8	94%	93.4%	98.9%	101%	86.3%	97.4%	101%	96.4	78.7%	110%	9.35% (active)	93.8%	96	90.7	83.8%	98.6	78%
CC(=O)OCCc1ccccc1	107	107%	–	100%	99.2%	105%	100%	101%	111%	99.6%	96.2	97.8%	106%	105%	91.9%	102	100	77.1%	95	95.5%
Clc1ccc(-c2nnc(-c3ccco3)o2)cc1	112	105%	–	98.7%	96.7%	108%	93.9%	97.8%	125%	–	100	84.4%	120%	87.4%	90.1%	90.6	100	73.3%	82.6	–
CCOC(=O)c1c2c(c(C)n1C)-c1nn(Cc3ccc(OC)cc3)cc1CC2	83.9	79.1%	–	96.4%	66.3%	69.6%	68.9%	84.5%	119%	–	79.6	91.3%	206%	82.9%	69.4%	95.2	91.9	85.2%	–	98.7%
CC(C)(O)c1cccc(F)c1	99.2	108%	–	106%	99.9%	103%	88.7%	97.7%	101%	–	92	88.7%	109%	-41.6% (active)	107%	–	99.1	101%	–	97%
CSc1ncc(C)c(Nc2ccc(Cl)cc2)n1	99.3	96.4%	–	93%	87.6%	110%	99.4%	107%	114%	103%	77.4	76.4%	95.6%	96.5%	82.5%	105	103	91%	102	88.5%
CC1=NN(c2cccc(Cl)c2)C(=O)/C1=C\c1cn(CC(O)CN2CCCCC2)c2ccccc12 (stereo not drawn)	36.8	-57.3% (active)	–	36.5%	62.3%	55.5%	-47.4% (active)	11%	-28.1% (active)	73.8%	88	67%	71.7%	41.9%	48.3%	84.2	38.6	24%	66.3	80.2%
COc1ccc(Nc2ncc(Br)c(NCCCNC(=O)C3CCC3)n2)cc1	21.7	31%	–	19.8%	39.2%	44.2%	56.6%	4.32% (active)	54.7%	42.1%	–	-19.8% (active)	5.53% (active)	17.2%	12.1%	33.1	19.5	0.899% (active)	27.8	26.1%
OC(c1cccc(OCc2ccccc2)c1)c1nnc(-c2ccccc2)o1 (stereo not drawn)	90	116%	–	96.7%	81%	66.4%	61.7%	84.9%	108%	100%	77.3	68.1%	143%	75.7%	105%	99.4	92.6	95.2%	92.8	102%
O=[N+]([O-])c1ccc2[nH]cc(-c3c4ccsc4cc4[nH]c5ccc([N+](=O)[O-])cc5c34)c2c1	11.3	-14.5% (active)	–	6.49% (active)	9.2% (active)	-7.86% (active)	14.5%	0.522% (active)	27.1%	2.1% (active)	29	22.9%	30.9%	7.42% (active)	5.22% (active)	13.4	24.5	26.2%	21.7	-16.6% (active)
